According to PubChem BioAssay AID1825 (The Scripps Research Institute Molecular Screening Center, 2009):
Out of some 290,000 compounds screened, about 2,300 (0.79%) were called active. The list comes from a sample in which actives are over-represented; it also holds similar structures and randomly drawn compounds. A number with no mark means an inactive call. Rule as the data show it: active = inhibition above about 22%; inactive = the rest.

test: cytotoxicity in IEC-6 intestinal epithelial cells, primary screen, cytotoxicity control for KLF5 inhibitor project, cell-based, luminescence (AID 1825); settings: IEC-6 cytotoxicity, luminescence viability; at 5 µM; stronger effect = higher value;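 also: 0% = plate median of test compound wells and 100% = cytotoxic reference compound wells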

SMILES | inhibition
S=c1[nH]c(-c2cccs2)cn1-c1ccccc1 | -0.4%
Cc1ccc(Nc2nc(N3CCOCC3)nc(N3CCOCC3)n2)cc1Cl | 68.1% (active)
Cc1cccc(NS(=O)(=O)c2ccc(-c3cnc(C4CC4)o3)cc2)c1 | 77.2% (active)
NC(=O)c1oc2ccccc2c1NC(=O)CS(=O)(=O)c1ccccc1 | 6.1%
CC1CCCN(S(=O)(=O)c2ccc(C(=O)Nc3nnc(-c4ccncc4)o3)cc2)C1 (stereo not drawn) | -1%
COc1cccc(CNC(=O)CCC2CCCN(C(=O)c3ccc(F)c(Cl)c3)C2)c1 (stereo not drawn) | 1.1%
CC(=O)c1ccc(Oc2cc(C)nc(-n3nc(C)cc3C)n2)cc1 | 85.4% (active)
CC(C)=C(NC(=O)c1ccccc1)C(=O)N/N=C(\C)c1ccccc1O | 4%
Cn1c(=O)[nH]c(=O)c2c1nc(N1CCN(C(c3ccccc3)c3ccccc3)CC1)n2CCO | -7.4%
CSc1nnc(NC(=O)c2nc(S(=O)(=O)Cc3ccc(C)cc3)ncc2Cl)s1 | 55% (active)
COC(=O)c1sccc1NS(=O)(=O)c1ccc(F)cc1F | 1%
COc1ccccc1NC(=O)CN(c1ccccc1OC)S(=O)(=O)c1ccccc1 | -4.1%
CC(=O)NCCNC(=O)c1cc(-c2cccc3ccccc23)nc2ccccc12 | 4.3%
COc1ccc(CCNS(=O)(=O)c2cn(C)nc2C)cc1 | 3%
C[N+](C)(C)CCNC(=O)c1cc[n+](Cc2ccccc2)c(/C=N/O)c1 | -6.3%
COC(=O)c1c(NC(C)=O)sc(C(=O)Nc2ccccc2OC)c1C | -1.2%
CNC[C@H](CC1CCCCC1)NC[C@H](NCCC1CCCC1)[C@H](C)O | 36.1% (active)
Cc1ccc(-n2ncc3c2CC(C)(C)CC3NC(=O)Cc2c(C)noc2C)cc1 (stereo not drawn) | 4%
COc1ccccc1NC(=O)c1ccc(N2CC3CC(C2)c2cccc(=O)n2C3)c(NC(=O)c2cccnc2)c1 (stereo not drawn) | 2.1%
CN1C(=O)c2ccc(C(=O)Nc3ccc(Br)cn3)cc2C1=O | 5.5%
COC(=O)CSc1nnc(NC(=O)CCc2ccccc2)s1 | 8.2%
CCc1cccc(NC(=O)C2CCCN(S(=O)(=O)c3ccc4[nH]c(=O)ccc4c3)C2)c1 (stereo not drawn) | -2.8%
COc1cc(Br)c(-c2sc(Nc3ccccc3)n[n+]2-c2ccccc2)cc1OC | -5.7%
Cc1onc(C(=O)NCc2ccc(F)cc2)c1[N+](=O)[O-] | -2.3%
CCOC(=O)c1cnc(-n2nc(C)cc2C)nc1Nc1cccc(C(C)=O)c1 | 1.3%

SMILES | inhibition
O=C(CN1CCN(Cc2ccccc2)CC1)Nc1ccc(F)c(F)c1 | 6.7%
CC(C)OCCCNc1ncnc2c1[nH]c1ccc(F)cc12 | 31.5% (active)
CC1CCCCN1S(=O)(=O)c1ccc(C(=O)Nc2nnc(-c3cccs3)o2)cc1 (stereo not drawn) | 29.2% (active)
Cc1ccccc1NC(=O)CSc1nc2ccc(Nc3nc(N4CCOCC4)nc(N4CCOCC4)n3)cc2s1 | 3.9%
CCOc1ccc(NC(=O)c2nc(SCC)ncc2Cl)cc1 | 12.7%
CC(=O)NC1=NN(C(C)=O)C(C)(CCS(=O)(=O)c2ccc(Cl)c(Cl)c2)S1 (stereo not drawn) | -1%
CC[C@H]1CN2CCc3cc(OC)c(OC)cc3[C@@H]2C[C@@H]1C[C@H]1NCCc2cc(OC)c(OC)cc21 | 98.9% (active)
O=C(c1cc2sccc2n1Cc1ccc(F)cc1)N1CCc2ccccc21 | 1.8%
CCOC(=O)C1=C(c2ccc(OC)cc2)C(=O)c2ccccc2C1=O | -1.7%
C=CCOC(=O)C1=C(C)NC(SCC(=O)OCC)=C(C#N)C1c1ccc(C)cc1 (stereo not drawn) | 0.1%
CCOC(=O)/C=C/C(=O)OCC(=O)NC(c1ccccc1)c1ccccc1 | 50.9% (active)
C=Cc1ccc(C(=O)N2CCCC(CCC(=O)N3CCN(c4ccccn4)CC3)C2)cc1 (stereo not drawn) | -8.1%
Clc1ccc(N/N=C/c2cccs2)nn1 | -1.4%
COc1ccc(-c2ccc(CCC(=O)O)n2NC(=O)c2ccc(C(C)(C)C)cc2)cc1 | -6.8%
CCOC(=O)c1c(C)[nH]c(C)c1S(=O)(=O)N(C)CC(=O)Nc1ccccc1C | -0.8%
O=C(c1ccc(OC2CCN(Cc3ccccn3)CC2)cc1)N1CCCCCC1 | -0.7%
O=C1C(=O)N(CCCN2CCOCC2)C(c2ccc([N+](=O)[O-])cc2)/C1=C(\O)c1ccc2c(c1)OCCO2 (stereo not drawn) | -1.8%
COc1cc(OC)cc(C(=O)N[C@H](C(=O)Nc2nc3ccccc3[nH]2)C(C)C)c1 | 18.7%
N#CCc1ccc(NC(=O)c2ccccc2C(=O)Nc2ccc(CC#N)cc2)cc1 | -5.3%
Cc1ccc(-n2ncc3c2CCCC3NC(=O)c2cnccn2)cc1C (stereo not drawn) | 3.7%
CCOC(=O)[C@@H]1[C@H]2COc3ccc(Br)cc3[C@H]2N2C(=O)N(c3ccc(Cl)cc3)C(=O)[C@@]12C | -0.1%
NS(=O)(=O)c1ccccc1NC(=O)c1c(O)c2ccccc2[nH]c1=O | -0.5%
COc1cccc(C(O)c2nc3ccccc3n2C)c1 (stereo not drawn) | -1%
O=C(NCc1ccccc1)C(c1ccco1)N(C(=O)c1csnn1)c1ccccc1F (stereo not drawn) | 0.2%
CC(NC(=O)Cn1cc(C(F)(F)F)cc(Cl)c1=O)c1ccccc1 (stereo not drawn) | 4.4%

SMILES | inhibition
CC1(C)Cc2cccc(OCC(=O)N3CCN(c4ccc([N+](=O)[O-])cc4)CC3)c2O1 | 4.2%
CN(Cc1ccccc1)S(=O)(=O)c1nnc(NC(=O)c2ccccc2F)s1 | 4.7%
CC1(C)CC(N2CCN(C(c3ccccc3)c3ccccc3)CC2)=CC(=[N+]2CCCCC2)C1 | 30.6% (active)
Nc1c(C(=O)NCc2ccccc2)nnn1Cc1cccc(Cl)c1 | 24.6% (active)
Cc1ccc(-n2c(SCC(=O)Nc3ncc(Cl)cc3Cl)nc3ccccc32)cc1 | 61.4% (active)
O=S(=O)(c1ccc(Br)cc1)N1CCC(c2nc3ccccc3[nH]2)CC1 | 43.7% (active)
O=C(COC(=O)c1cccs1)Nc1ccccc1Cl | -3.8%
O=S(=O)(Cc1nnnn1-c1ccccc1)c1ccccc1 | 1.5%
CCOc1cc(C)c(S(=O)(=O)NCc2ccccn2)cc1C | 4.3%
NC(=O)c1oc2ccccc2c1NC(=O)Cc1ccccc1 | -3.9%
COc1cccc(C(=O)Nc2ccc(N3CCN(C(=O)c4ccco4)CC3)cc2)c1 | 45% (active)
CCN(CC(=O)NCCCN1CCOCC1)S(=O)(=O)c1cc(Cl)ccc1Cl | 0.6%
COc1ccc(C2=Nc3cc(C)ccc3OC2)cc1 | -0.6%
COc1ccccc1N1CC(C(=O)Nc2nnc(SCC(=O)NCC3CCCO3)s2)CC1=O (stereo not drawn) | 5.1%
Cc1ccc(NC(=O)CN(C)C(=O)c2ccc(Br)o2)cc1 | -4.8%
c1ccc(-n2nnnc2-c2cccnc2)cc1 | 4.3%
CSc1nc2ccc(NC(=O)c3c(F)cccc3F)cc2s1 | 8.5%
CCOC(=O)c1ccc(NC(=O)c2cccnc2)cc1 | -6.9%
Clc1cccc(N=C2NN=C(c3ccc4c(c3)OCCO4)CS2)c1 | -1.6%
CC(C)(C)NS(=O)(=O)c1ccc(NC(=O)C2CCCO2)cc1 (stereo not drawn) | -5%
NC(=O)CSc1nnc(NC(=O)c2ccc(Br)o2)s1 | -5.8%
O=C(/C=C/Sc1ncn[nH]1)c1ccc(Cl)cc1 | 96.3% (active)
Cc1cc(C)n2nc(SCC(N)=O)nc2n1 | 4.6%
Cc1cc(C(=O)NC2CCCc3c2cnn3-c2cccc(C)c2C)c(C)o1 (stereo not drawn) | 4.8%
O=[N+]([O-])c1ccccc1S(=O)(=O)Nc1cccc2cccnc12 | 55.6% (active)

SMILES | inhibition
COc1ccc(C23NCCN2C(=O)c2ccccc23)cc1 (stereo not drawn) | 1.3%
COc1cc(N=Cc2c(O)c3ccccc3oc2=O)c(OC)cc1Cl | 2.7%
Cc1nn(CC(=O)N2CCCCC2)c(=O)c2nn(-c3ccccc3)c(C)c12 | -5.3%
COc1ccc(S(=O)(=O)Nc2ccc3c(c2)OCO3)cc1Cl | 0.7%
Cc1cccnc1NC(=O)c1cccc(S(=O)(=O)N2CCN(c3ccc(F)cc3)CC2)c1 | 2.3%
COc1ccc(CNS(=O)(=O)c2cc(-c3cc(C)no3)ccc2C(C)C)cc1 | 77.6% (active)
CN(C(=O)CN1C(=O)S/C(=C\c2ccccc2F)C1=O)C1CCS(=O)(=O)C1 (stereo not drawn) | -4.8%
Cc1ccccc1N1CC(C(=O)Nc2nnc(SCCC3OCCO3)s2)CC1=O (stereo not drawn) | -3.4%
O=C(Cc1ccccc1)Nc1ccc(NC(=O)c2cccnc2)cc1 | 0.2%
COc1cc(NS(=O)(=O)c2ccc3ccccc3c2)c2ncccc2c1 | 93.3% (active)
COc1ccc(/C=C/c2noc(-c3ccccc3OC(C)=O)n2)cc1 | -0.4%
Cc1ccc(N/C=C/C(=O)c2ccccc2)cc1C | 0.5%
CCOc1cc(/C=N/Nc2cc(C)nc3ccc(C)cc23)ccc1O | -8.1%
CN1CCC(CN)(N2CCN(c3ccccc3)CC2)CC1 | -4.9%
O=S(=O)(c1ccc(Br)cc1)n1ccc2ccccc21 | 3.2%
Cc1cnc(NC(=O)c2ccccn2)s1 | 8.9%
Cc1cc(Oc2ccc(Cl)cc2)nc(SCC(=O)c2ccccc2)n1 | 1.9%
CCN(CC)CCN1C(=O)C(=O)/C(=C(/O)c2cnn(-c3ccccc3)c2C)C1c1cccs1 (stereo not drawn) | 3.3%
COc1ccc(N(C(=O)CNC(=O)c2ccco2)C(C(=O)NCC2CCCO2)c2ccccc2)cc1Cl (stereo not drawn) | 4.1%
CCn1ccnc1CN(C)C(=O)c1cc(COc2ccc(Cl)cc2OC)on1 | 1.4%
Cc1ccc(C)c(Cn2cnc3c(oc4ccccc43)c2=O)c1 | 19.8%
COc1ccc(C(=O)c2c(C)c(CCC#N)n3ccccc23)c(OC)c1 | -1.3%
O=S(=O)(NC1CCCC1)c1ccc(-n2cnnn2)cc1 | -0.4%
